Results filed as inconclusive are left out. Active and inactive are the calls of the source. The call rests on the fitted dose curve; in most records, active means well fitted curve in the direction sought with a large enough effect; inconclusive means small, poorly fitted or top-dose-only effect, or another doubt; inactive means no such curve, though single readings can be large; an effect the other way counts as inactive or inconclusive.
Columns and labels:
[1] = Quantitative High-Throughput drug screen in 47 multiple myeloma cell lines against the NCATS MIPE library collection: KMM1_JCRB cell viability assay (AID 1918960); further: nearly all actives have a fitted effect of over 30% in size;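 on viability (% of DMSO): 100% = DMSO-treated cells and 0% = medium-only wells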
Procedure, shortened: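 Here, 48 h treatment with MIPE 4.0 agents at 37 °C preceded an ATP luminescence read. Plating density was 500 cells per well.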

[2] = Quantitative High-Throughput drug screen in 47 multiple myeloma cell lines against the NCATS MIPE library collection: Karpas417_ECACC cell viability assay (AID 1918961); details: Karpas417 myeloma viability, CellTiter-Glo ATP luminescence, 48 h; viability (% of DMSO): at 45.8 µM (top of the series)
Procedure, shortened: (§1)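 Steps: seed 500 cells per well; pin-transfer MIPE 4.0 library; incubate 48 h at 37C, 5% CO2, humidified; add CellTiter-Glo, 5 min room temperature; read luminescence.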

[3] = Quantitative High-Throughput drug screen in 47 multiple myeloma cell lines against the NCATS MIPE library collection: KHM11_PLB cell viability assay (AID 1918962); further: nearly all actives have a fitted effect of over 35% in size
Procedure, shortened: (§2)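 Luminescent ATP measurement with CellTiter-Glo gives viability, scaled between DMSO-only wells (100%) and media-only wells (0%). Cells, 500 per well, faced library compounds for 48 hours at 37C.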

[4] = Quantitative High-Throughput drug screen in 47 multiple myeloma cell lines against the NCATS MIPE library collection: INA6_PLB cell viability assay (AID 1918965; further: nearly all actives have a fitted effect of over 55% in size)
Procedure, shortened: as §1

[5] = Quantitative High-Throughput drug screen in 47 multiple myeloma cell lines against the NCATS MIPE library collection: JJN3_DSMZ cell viability assay (AID 1918966; further: nearly all actives have a fitted effect of over 50% in size)
Procedure, shortened: (§3)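 Approved and investigational drugs from MIPE 4.0 were added by pin tool to 500 cells per well. After 48 hours at 37C, ATP-based CellTiter-Glo luminescence indicated remaining viability.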

[6] = Quantitative High-Throughput drug screen in 47 multiple myeloma cell lines against the NCATS MIPE library collection: H1112_PLB cell viability assay (AID 1918967; further: nearly all actives have a fitted effect of over 30% in size)
Procedure, shortened: as §3

[7] = Quantitative High-Throughput drug screen in 47 multiple myeloma cell lines against the NCATS MIPE library collection: Karpas25_ECACC cell viability assay (AID 1918968; further: nearly all actives have a fitted effect of over 35% in size)
Procedure, shortened: as §3

[8] = Quantitative High-Throughput drug screen in 47 multiple myeloma cell lines against the NCATS MIPE library collection: KMS27_JCRB cell viability assay (AID 1918970); details: KMS27 myeloma cells, CellTiter-Glo ATP viability, 48 h; viability (% of DMSO): at 45.8 µM (top of the series); further: nearly all actives have a fitted effect of over 30% in size
Procedure, shortened: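 Myeloma cells (500 per well) were exposed to MIPE 4.0 compounds for 48 h at 37 °C, 5% CO2; viability was read as ATP luminescence with CellTiter-Glo, normalized to DMSO-only (100%) and media-only (0%) wells.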

[9] = Quantitative High-Throughput drug screen in 47 multiple myeloma cell lines against the NCATS MIPE library collection: JIM3_ECACC cell viability assay (AID 1918963; further: nearly all actives have a fitted effect of over 35% in size)
Procedure, shortened: as §2

[10] = Quantitative High-Throughput drug screen in 47 multiple myeloma cell lines against the NCATS MIPE library collection: JIM1_ECACC cell viability assay (AID 1918964)
Procedure, shortened: as §3
Potency means the concentration at half of the fitted maximal effect.

CC(C)(C)c1nc(-c2cccc(NS(=O)(=O)c3c(F)cccc3F)c2F)c(-c2ccnc(N)n2)s1
active: Potency [1] 3.32 µM | Potency [2] 5.9 µM | Potency [3] 5.9 µM | Potency [4] 0.264 µM | Potency [5] 3.32 µM | Potency [6] 8.33 µM | Potency [7] 5.26 µM | Potency [8] 16.6 µM

Cc1cccc(-c2[nH]c(C(C)(C)C)nc2-c2ccc3c(c2)OCO3)n1
active: Potency [1] 3.72 µM | Potency [2] 1.66 µM | Potency [3] 1.18 µM | Potency [9] 0.833 µM | Potency [10] 6.62 µM | Potency [4] 2.64 µM | Potency [5] 14.8 µM | Potency [6] 1.32 µM | Potency [7] 0.526 µM | Potency [8] 1.32 µM

CNC(=O)c1cc(Oc2ccc(NC(=O)Nc3ccc(Cl)c(C(F)(F)F)c3)c(F)c2)ccn1
active: Potency [1] 2.96 µM | Potency [2] 4.69 µM | Potency [3] 0.059 µM | Potency [9] 3.32 µM | Potency [10] 13.2 µM | Potency [4] 5.9 µM | Potency [5] 29.6 µM | Potency [7] 2.64 µM | Potency [8] 7.43 µM

NC(=O)c1nnn(Cc2cc(Cl)c(C(=O)c3ccc(Cl)cc3)c(Cl)c2)c1N
inactive: Potency [2] | Potency [3]
active: Potency [1] 5.9 µM | Potency [4] 14.8 µM | Potency [5] 20.9 µM

Cc1ccc(NC(=O)Nc2cc(C(F)(F)F)ccc2F)cc1Nc1ccc2c(c1)NC(=O)C2=Cc1ccc[nH]1
active: Potency [1] 5.9 µM | Potency [2] 2.09 µM | Potency [3] 7.43 µM | Potency [10] 4.18 µM | Potency [4] 4.18 µM | Potency [5] 23.5 µM | Potency [6] 11.8 µM | Potency [7] 5.26 µM | Potency [8] 8.33 µM

CC(C)[C@H](O)C(=O)N[C@@H](C)C(=O)N[C@@H]1C(=O)N(C)CCc2ccccc21
active: Potency [2] 0.0021 µM
inactive: Potency [1] | Potency [3] | Potency [10] | Potency [6] | Potency [8]

CN1CC(=O)N2C(Cc3c([nH]c4ccccc34)[C@H]2c2ccc3c(c2)OCO3)C1=O (stereo partly specified)
inactive: Potency [1] | Potency [2] | Potency [3] | Potency [6] | Potency [8]

CCN(CCO)CCCOc1ccc2c(Nc3cc(CC(=O)Nc4cccc(F)c4)[nH]n3)ncnc2c1
active: Potency [2] 0.469 µM | Potency [4] 0.0743 µM | Potency [8] 0.0083 µM
inactive: Potency [1] | Potency [3] | Potency [9] | Potency [6] | Potency [7]

O=C(CCCN1CCN(c2ccc(F)cc2)CC1)NC1c2ccccc2CSc2ccccc21 (stereo unspecified)
active: Potency [1] 4.69 µM | Potency [2] 8.33 µM | Potency [3] 4.18 µM | Potency [4] 4.69 µM | Potency [6] 7.43 µM | Potency [7] 3.32 µM | Potency [8] 5.9 µM

O=C(NCCCCN1CCOCC1)c1cc2ccccc2o1
active: viability (% of DMSO) [2] 159%
inactive: Potency [1] | Potency [3] | Potency [9] | Potency [5] | Potency [6] | Potency [8]

CN(C)CC[C@H](CSc1ccccc1)Nc1ccc(S(=O)(=O)NC(=O)c2ccc(N3CCN(Cc4ccccc4-c4ccc(Cl)cc4)CC3)cc2)cc1[N+](=O)[O-]
active: Potency [1] 4.69 µM | Potency [2] 0.0935 µM | Potency [3] 5.26 µM | Potency [10] 1.48 µM | Potency [4] 18.7 µM | Potency [5] 8.33 µM | Potency [6] 0.0743 µM | Potency [7] 1.48 µM | Potency [8] 0.0187 µM

Cc1nc(NC(=O)N2CCC[C@@H]2C(N)=O)sc1-c1csc(C(C)(C)C)n1
active: Potency [1] 1.05 µM | Potency [2] 1.05 µM | Potency [9] 5.9 µM | Potency [10] 1.32 µM | Potency [4] 16.6 µM | Potency [5] 6.62 µM | Potency [6] 2.09 µM | Potency [7] 5.9 µM | Potency [8] 2.35 µM

CCNC(=O)[C@H]1O[C@@H](n2cnc3c(N)nc(NCCc4ccc(CCC(=O)O)cc4)nc32)[C@H](O)[C@H]1O
inactive: Potency [1] | Potency [9] | Potency [10] | Potency [6]
active: Potency [2] 0.0296 µM | Potency [4] 0.209 µM | Potency [5] 0.059 µM | Potency [7] 0.105 µM

O=c1[nH]nc(OCCCc2ccc(Cl)cc2)c(NCc2cccnc2)c1Br
active: Potency [1] 18.7 µM | Potency [2] 4.69 µM | Potency [3] 2.96 µM | Potency [9] 8.33 µM | Potency [10] 8.33 µM | Potency [4] 4.69 µM | Potency [5] 20.9 µM | Potency [6] 10.5 µM | Potency [7] 6.62 µM | Potency [8] 7.43 µM

NS(=O)(=O)c1ccc(Nc2nc(OCC3CCCCC3)c3[nH]cnc3n2)cc1
active: Potency [1] 18.7 µM | Potency [2] 14.8 µM | Potency [3] 26.4 µM | Potency [9] 20.9 µM | Potency [10] 20.9 µM | Potency [4] 3.32 µM | Potency [7] 13.2 µM

CCC(C)SSc1ncc[nH]1 (stereo unspecified)
active: Potency [1] 3.32 µM | Potency [2] 2.35 µM | Potency [9] 14.8 µM | Potency [10] 5.9 µM | Potency [4] 4.69 µM | Potency [5] 4.69 µM | Potency [6] 5.26 µM | Potency [7] 4.18 µM | Potency [8] 10.5 µM

From PubChem BioAssay (NCATS)
